From PubChem
Most compounds without a hit are left out; they make up all but 1.6% or so of the library.
KCNQ2 pot – KCNQ2 (rat) channel potentiation | O88943 | B-score at 10 µM | 310,000 compounds, 0.54% hits | AID 2239 | CHO-K1 KCNQ2, FluxOR thallium flux fluorescence; stronger effect = higher value;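 active = fluorescence ratio B-score at least 3 SD of library B-scores, with initial fluorescence B-score within 3 of them, cut at about 5.3 in these data; same plate scores as AID 2156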;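 note: B-score of peak minus minimum over baseline fluorescence ratio after K+ and Tl+ stimulus; positive B-score means potentiation of KCNQ2 with more thallium influx and brighter signal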
KCNQ2 inh – KCNQ2 (rat) channel inhibition. O88943. CHO-K1 KCNQ2, FluxOR thallium flux, 20 min; stronger effect = lower value. B-score at 10 µM. 310,000 compounds, 1.1% hits;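 active = fluorescence ratio B-score at most minus 3 library SDs, with starting brightness B-score within 2 library SDs, cut at about -5.5 in these data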
Kir21 conf inh – confirmation of mouse Kir2.1 potassium channel inhibitors. Tl flux remaining, % of negative control (stronger effect = lower value), % at 10 µM. shares compounds with KCNQ2 pot. Kir2.1-expressing cells, FluxOR thallium flux fluorescence; stronger effect = lower value. 2,300 compounds, 41% hits;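 active = Primary-screen hit whose thallium flux fell at least 3 control SD below untreated wells in both duplicates, with normal baseline fluorescence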;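 note: 0% = blank wells without stimulus and 100% = stimulated no-compound controls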
HEK293 Tl flux – counter-screen for Kir2.1 inhibitors: effect in parental HEK293 cells. FluxOR thallium flux fluorescence; 0% = unstimulated blank wells. 2,300 compounds, 19% hits. FluxOR signal as % of negative control (100 = no effect), % at 10 µM. shares compounds with KCNQ2 pot;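 active = dye signal at least 3 control SD above or below untreated wells in both duplicates, raw fluorescence within 3, either direction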;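 note: percent is based on the flux ratio of peak minus minimum fluorescence over baseline F0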
CHO-K1 ctr – counter-screen for KCNQ2 potentiators: effect in parental CHO-K1 cells | shares compounds with KCNQ2 pot | FluxOR thallium flux fluorescence; zero = vehicle mean+3SD, 100% = vehicle-minus-blank window | activity increase over 3SD of controls, % at 10 µM | 1,200 compounds, 43% hits;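 active = signal rise of at least 3 SD above the untreated control mean, in both duplicate wells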;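 note: counter screen of KCNQ2 potentiator hits so any rise reflects channel-independent effects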
KCNQ1 pot spec – human KCNQ1 counter-target activity of KCNQ2 potentiators; shares compounds with KCNQ2 pot; CHO KCNQ1 stable, FluxOR thallium flux fluorescence; beyond 3SD, as % of vehicle-control signal; 1,200 compounds, 28% hits; activation over 3SD threshold, % at 10 µM;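 active = fluorescence ratio rise of at least 3 SD of vehicle wells above their mean, in both replicate wells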;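 note: 0% = vehicle mean plus 3 SD and 100% = vehicle minus unstimulated blank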
KCNQ2 pot confirm – rat KCNQ2 channel potentiator confirmation | AID 2287 | 1,200 compounds, 68% hits | shares compounds with KCNQ2 pot | potentiation, less the hit threshold, % at 10 µM | CHO-KCNQ2 cells, FluxOR thallium flux fluorescence;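 active = fluorescence ratio rising 3 SD or more over the vehicle control mean in both replicates, plus primary screen hit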;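 note: peak minus minimum thallium fluorescence divided by baseline after K/Tl stimulus; 0% = vehicle mean plus 3 SD and 100% = vehicle minus unstimulated blank difference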
Kir2-1 sel – mouse Kir2.1 off-target activity of KCNQ2 potentiators | activity over 3SD threshold, % at 10 µM | AID 2345 | HEK293 Kir2.1, FluxOR thallium flux fluorescence | 1,200 compounds, 2% hits | shares compounds with KCNQ2 pot;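 active = fluorescence ratio rise of at least 3 SD above the vehicle-control mean, seen in both replicates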;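 note: 0% = vehicle mean plus 3 SD and 100% = vehicle minus no-stimulus blank window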
KCNQ2 W236L MoA – KCNQ2 potentiators acting on retigabine-insensitive rat KCNQ2 W236L mutant; shares compounds with KCNQ2 pot; CHO KCNQ2-W236L, automated patch clamp current; current increase over 3SD of negative controls (%), stronger effect = higher value, % at 25 µM; 940 compounds, 10% hits; AID 2558;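 active = current increase at least 3 SD of the untreated controls above them in both duplicate recordings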
Target sequence (O88943 whole entry W236L, looked up): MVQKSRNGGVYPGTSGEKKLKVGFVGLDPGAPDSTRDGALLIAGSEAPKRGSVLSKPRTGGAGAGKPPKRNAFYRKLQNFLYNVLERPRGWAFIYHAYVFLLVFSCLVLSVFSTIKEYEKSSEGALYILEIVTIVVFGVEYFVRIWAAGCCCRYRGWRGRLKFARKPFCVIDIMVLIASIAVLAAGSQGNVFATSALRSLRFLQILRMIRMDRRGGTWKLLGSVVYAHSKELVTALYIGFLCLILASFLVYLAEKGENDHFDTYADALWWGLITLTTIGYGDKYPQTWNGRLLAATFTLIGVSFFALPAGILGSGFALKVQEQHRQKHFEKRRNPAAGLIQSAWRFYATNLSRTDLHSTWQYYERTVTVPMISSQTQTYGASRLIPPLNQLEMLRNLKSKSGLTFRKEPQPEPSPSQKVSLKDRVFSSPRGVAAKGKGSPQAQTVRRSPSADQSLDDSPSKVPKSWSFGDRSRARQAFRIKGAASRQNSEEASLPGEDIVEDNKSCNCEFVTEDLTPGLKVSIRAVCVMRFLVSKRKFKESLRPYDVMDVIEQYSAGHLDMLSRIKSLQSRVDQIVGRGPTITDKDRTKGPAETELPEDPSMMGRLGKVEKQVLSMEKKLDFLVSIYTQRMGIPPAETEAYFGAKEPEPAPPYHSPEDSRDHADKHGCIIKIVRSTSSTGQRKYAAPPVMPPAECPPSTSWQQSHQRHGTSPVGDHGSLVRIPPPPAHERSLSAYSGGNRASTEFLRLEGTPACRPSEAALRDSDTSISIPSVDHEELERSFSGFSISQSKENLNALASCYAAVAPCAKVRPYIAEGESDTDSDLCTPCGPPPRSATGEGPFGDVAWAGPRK
* hit, by the source's call; i = inactive; . = no result shown.

SMILES | KCNQ2 pot | KCNQ2 inh | Kir21 conf inh | HEK293 Tl flux | others
CCCCN(C(=O)c1ccc(Br)o1)C1CCS(=O)(=O)C1 (centres undefined) | 0.06 | i | . | .
Cc1ccc(S(=O)(=O)Nc2cc(C(C)C)c(O)cc2C)cc1 | . | i | 34%* | 71%*
CCCCOc1c(Br)cc(/C=N/O)cc1OCC | . | i | 74%* | i
Cn1c(-c2ccc3c(c2)OCO3)cnc1NCc1ccccc1 | . | i | 30%* | i
Cc1c[nH]c2cccc(OCC(CNC(C)(C)C)OC(=O)c3ccccc3)c12 (centres undefined) | . | i | . | .
COC(=O)C(NC(C)=O)(Nc1nc(C)cs1)C(F)(F)F (centres undefined) | . | i | . | .
c1ccc(-c2ccccc2OCCN2CCCC2)cc1 | . | i | . | .
CCc1ccc(S(=O)(=O)NC(=S)NC2CCCCC2)cc1 | 8.9* | i | i | 302%* | CHO-K1 ctr=-18;KCNQ1 pot spec=-18;KCNQ2 pot confirm=52*;Kir2-1 sel=-28;KCNQ2 W236L MoA=i
O=S(=O)(c1cccc(Br)c1)N1CCN(CCc2ccccc2)CC1 | 0.04 | i | . | .
OCc1ccccc1OCCOc1ccc(Cl)c2cccnc12 | . | i | . | .
O=C1CCCN1CCC(=O)N1CCCC(N2CCN(c3ccccc3F)CC2)C1 (centres undefined) | 0.06 | i | . | .
CC(C)Sc1nc2c(cnn2-c2ccc(Cl)cc2)c(=O)[nH]1 | 0.87 | i | . | .
CCCNC(=O)c1nnsc1S(=O)c1ccc(Cl)cc1 (centres undefined) | -6.8 | -6.8* | 74%* | i
CCn1c(SC/C=C/c2ccccc2)nnc1-c1cccs1 | . | i | 48%* | i
COc1ccc(CCNC(=O)C(C)SCc2ccccc2)cc1 (centres undefined) | 0.39 | i | 41%* | i
Cc1cccc(NC(=O)CCCN2C(=O)C(c3ccccc3)Oc3cccnc32)c1C (centres undefined) | . | i | . | .
C=C(C)CNC(=S)N1CCN(C(c2ccccc2)c2ccccc2)CC1 | . | i | . | .
CCN(CC)C(=O)c1cc2c(=O)n3ccccc3nc2s1 | 0.76 | i | . | .
COC(=O)CSc1n[nH]c(-c2ccncc2)n1 | 0.64 | i | . | .
CN(C)c1ccc(P(=O)(OC2CCCCC2)C(O)c2ccncc2)cc1 (centres undefined) | . | i | . | .
CC(=O)c1cccc(CN(C)CC2CCCN(CCc3ccccc3C)C2)c1 (centres undefined) | 0.27 | i | 51%* | i
COC(=O)N/N=C/c1cc(Br)ccc1O | . | i | . | .
S=C(NCc1cccs1)Nc1ccccc1 | 0.61 | i | . | .
COc1ccc(C(=O)NNC(=O)C(=O)Nc2ccc(C)cc2)cc1 | 28* | i | i | 234%* | CHO-K1 ctr=5.7*;KCNQ1 pot spec=-6;KCNQ2 pot confirm=7.6*;Kir2-1 sel=-29;KCNQ2 W236L MoA=i
COc1ccc(CN2C(=O)c3ccccc3C2=O)cc1C(=O)O | . | i | . | .
SMILES | KCNQ2 pot | KCNQ2 inh | Kir21 conf inh | HEK293 Tl flux | others
CCOC(=O)c1c(NC(=O)c2ccco2)sc2c1CCCCC2 | 2.4 | i | . | .
O=S(=O)(c1ccc(N2CCC(c3ccc(Cl)cc3)=N2)cc1)N(CCO)CCO | 1.8 | i | . | .
N#Cc1ccccc1COC(=O)CCCC1=NS(=O)(=O)c2ccccc2N1 | . | i | . | .
COc1ccc(C(CC(=O)c2ccccc2)CC(=O)c2ccccc2)cc1OC | . | i | . | .
Cc1sc2nc3ccc(NCc4ccco4)nn3c(=O)c2c1C | 6.7* | i | i | i | CHO-K1 ctr=46*;KCNQ1 pot spec=-27;KCNQ2 pot confirm=-3;Kir2-1 sel=-12
C=CCn1c(SCc2ccc(C(=O)OC)cc2)nnc1-c1sc(N)nc1C | 0.11 | i | . | .
CCCCC(=O)Nc1ccc(C(N)=O)cc1 | 0.4 | i | . | .
O=C(Nc1c2c(nc3c1CCC3)CCCC2)c1ccccn1 | . | i | . | .
COc1ccc(CNC(=O)C2CCN(S(=O)(=O)c3ccc4c(c3)N(C(C)=O)CCO4)CC2)cc1 | 0.4 | i | . | .
COc1ccccc1N1CCN(C(=O)c2cc(=O)c3ccc(C)cc3o2)CC1 | 0.17 | i | . | .
O=C(O)c1ccc(N=NN2CCCCCC2)cc1 | 0.17 | i | . | .
CC(C)n1cc(/C(N)=N/O)c(=O)n(Cc2ccccc2)c1=O | 1.3 | i | . | .
O=C(Cn1ncc2c(=O)oc3ccccc3c21)N1CCc2ccccc2C1 | 1.5 | i | . | .
O=S(=O)(Nc1ccc2ccccc2n1)c1ccccc1 | 2.1 | i | . | .
CNCCC1Sc2ccccc2Oc2ccccc21 (centres undefined) | 0.93 | i | 42%* | i
O=C(Cn1ccc2ccccc2c1=O)NCC(=O)N1CCN(c2ccccc2F)CC1 | . | i | . | .
CCC(C(=O)OCC(=O)NC(=O)c1ccccc1OC)c1ccccc1 (centres undefined) | . | i | 70%* | i
CC1CCCCC1NC(=O)c1nn(C)c2c1CS(=O)(=O)c1ccccc1-2 (centres undefined) | 1.4 | i | . | .
CCc1ccc(S(=O)(=O)NCc2csc(-c3ccccc3)n2)s1 | . | i | 49%* | i
Cc1ccccc1NC(=O)c1ccc(C)c(S(=O)(=O)Nc2cccnc2)c1 | . | i | . | .
Cc1ccc(C(C)NC(=O)C2CCCC2)c(C)c1 (centres undefined) | 0.67 | i | . | .
COc1ccc(NC(=S)NC(=O)c2csnn2)cc1 | 11* | i | i | 242%* | CHO-K1 ctr=21*;KCNQ1 pot spec=-10;KCNQ2 pot confirm=30*;Kir2-1 sel=-19;KCNQ2 W236L MoA=i
CCc1ccccc1N1C(=O)[C@@H]2Cc3ccccc3CN2C1=O | . | i | . | .
O=C(NN1CC(C(=O)OCc2ccc(Cl)cc2Cl)CC1=O)c1ccccc1 (centres undefined) | 19* | i | i | i | CHO-K1 ctr=-22;KCNQ1 pot spec=68*;KCNQ2 pot confirm=74*;Kir2-1 sel=-31;KCNQ2 W236L MoA=i
CCCCN1C(=O)N(c2nnc(C(C)(C)C)s2)C(O)C1c1ccc(C)cc1 (centres undefined) | . | i | . | .
O=C(OCC(=O)N1CCN(c2ccccc2)CC1)c1ccccc1NCCO | . | i | . | .
COc1ccc(CCN2Cc3c(N)cccc3C2=O)cc1OC | 0.69 | i | . | .
